Potency and affinity values are given separately. Records with an inconclusive call do not appear. Active and inactive are the calls of the source.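 The calls were made as follows, unless noted: active = a dose-response fit showing signal loss, with half-maximal concentration no higher than twice the top tested dose; inconclusive = flat fit between 30% and 70% signal loss, or poor fit; inactive = the rest.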
Assays:
[1] = Cryptococcus neoformans growth inhibition, dose response, Alamar Blue, cherry-picks (AID 686998;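 active = falling signal with fitted half-maximal potency no higher than twice the top valid tested dose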); conditions: 24 h; series mostly up to 35 µM
[2] = inducers of Cryptococcus neoformans cell lysis, dose response, AK release luminescence, cherry-picks (AID 687000;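 active = fitted dose curve reaches 40% lysis signal rise at or below the highest valid concentration tested for that sample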;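 also: luminescent detection of adenylate kinase leaking from lysed yeast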); conditions: C. neoformans lysis, adenylate kinase release luminescence, 4 h, 100% = twice the neutral-control signal; series mostly up to 15 µM
[3] = HepG2 cell cytotoxicity, dose response, cytotoxicity control, cherry-picks, set 2 (AID 687002); conditions: HepG2 viability, ATP luminescence (CellTiter-Glo), 48 h; series mostly up to 26 µM
[4] = HeLa cell cytotoxicity, dose response, cytotoxicity control, ATP luminescence, cherry-pick samples (AID 687004;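 active = a fitted half-maximal concentration no higher than twice the top valid tested dose, with signal falling as cells die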); conditions: HeLa viability, ATP luminescence (CellTiter-Glo), 48 h; series mostly up to 26 µM

Measured: outcome

COCC(=O)NC[C@H]1N[C@H](CO)[C@@H]1c1ccc(C2=CCCC2)cc1
inactive: all assays above

Cc1noc(C)c1NC(=O)N(C)C[C@@H]1Oc2ccc(NS(=O)(=O)c3cn(C)cn3)cc2CC(=O)N([C@H](C)CO)C[C@H]1C
inactive: all assays above

Cc1cccc(-c2ccc([C@@H]3[C@H]4CN(C(=O)c5ccc6c(c5)OCO6)CCCCN4[C@H]3CO)cc2)c1
inactive: [1] | [2] | [3]

C[C@H](CO)N1C[C@H](C)[C@@H](CN(C)C(=O)Nc2ccc(F)cc2)Oc2c(NS(=O)(=O)c3ccccc3)cccc2C1=O
inactive: all assays above

O=C(NC(=S)Nc1ccc(CN2CCOCC2)cc1)c1ccccc1[N+](=O)[O-]
inactive: all assays above

O=C(NCC[C@H]1CC[C@H](NS(=O)(=O)c2ccc(F)cc2)[C@@H](CO)O1)c1ccc2c(c1)OCO2
inactive: all assays above

C[C@@H]1CN([C@H](C)CO)C(=O)c2cccc(NC(=O)Nc3ccccc3)c2O[C@@H]1CN(C)Cc1ccc(Cl)c(Cl)c1
inactive: [1] | [2] | [3]

CNC(=O)CN(c1ccc(C)cc1)S(=O)(=O)c1ccccc1
inactive: [1] | [2] | [3]

CCCNC(=O)C[C@@H]1CC[C@@H]2[C@@H](COc3ccc(NC(=O)CCC)cc3C(=O)N2C)O1
inactive: all assays above

COc1ccc(C#Cc2cnc3c(c2)C(=O)N([C@@H](C)CO)C[C@H](C)[C@@H](CN(C)C(=O)CC2CC2)O3)cc1
inactive: all assays above

COc1cccc(-c2cn(CC[C@@H]3CC[C@@H](NC(C)=O)[C@H](CO)O3)nn2)c1
inactive: [1] | [2] | [3]

COCC(=O)N1C[C@H](C)[C@H](OC)CN(C)C(=O)c2ccc(NC(=O)NC(C)C)cc2OC[C@@H]1C
inactive: all assays above

C/C=C/c1ccc([C@H]2[C@@H](C#N)N(S(=O)(=O)c3cccc(F)c3)[C@H]2CO)cc1
inactive: all assays above

COc1cccc(S(=O)(=O)Nc2ccc3c(c2)[C@@H]2C[C@@H](CC(=O)NCc4cccc(F)c4)O[C@H](CO)[C@@H]2O3)c1
inactive: all assays above

CO[C@@H]1CN(C)C(=O)c2ccc(NC(=O)Nc3ccccc3)cc2OC[C@H](C)N(C(C)=O)C[C@H]1C
inactive: all assays above

CCCNC(=O)C[C@@H]1CC[C@H]2[C@@H](COC[C@H](O)CN2Cc2ccccc2F)O1
inactive: all assays above

CCCNC(=O)C[C@H]1C[C@H]2c3cc(NC(=O)Nc4ccc(OC)cc4)ccc3O[C@H]2[C@@H](CO)O1
inactive: all assays above

CN1C(=O)c2cc(NS(C)(=O)=O)ccc2OC[C@@H]2O[C@@H](CC(=O)O)CC[C@H]21
inactive: all assays above

CCC(C)(C(=O)Nc1cccc(C)c1)N1CCC1=O (stereo not given)
inactive: all assays above

CCC(=O)N[C@H]1C=C[C@H](CC(=O)NCC2CCCCC2)O[C@@H]1CO
inactive: all assays above

Cc1cccc(NC(=O)C2NC(=O)CC2c2ccccc2)c1C (stereo not given)
inactive: all assays above

C[C@H]1CN([C@@H](C)CO)C(=O)c2cc(-c3cncnc3)cnc2O[C@H]1CN(C)C(=O)c1ccccc1F
inactive: all assays above

O=C(O)C/C(=C\c1cccc(NC(=O)c2ccccc2Cl)c1)c1nc2ccccc2s1
inactive: all assays above

CCn1cc(C(=O)N(C)c2ccc(OC)cc2OC)c2cc(OC)c(OC)cc2c1=O
inactive: all assays above

CC(C)NC(=O)Nc1ccc2c(c1)C(=O)N([C@@H](C)CO)C[C@@H](C)[C@H](CN(C)Cc1ccncc1)OCCCC[C@@H](C)O2
inactive: all assays above

C[C@@H]1CN([C@H](C)CO)C(=O)c2cc(N(C)C)ccc2O[C@@H]1CN(C)C(=O)Nc1ccc(C(F)(F)F)cc1
inactive: all assays above

C[C@@H]1CCCCO[C@H](CN(C)C(=O)Nc2ccc(F)cc2)[C@H](C)CN([C@@H](C)CO)C(=O)c2cc(NS(=O)(=O)c3ccc(Cl)cc3)ccc2O1
inactive: all assays above

C[C@@H]1CN([C@@H](C)CO)C(=O)c2cc(/C=C/c3ccccc3)cnc2O[C@@H]1CN(C)S(C)(=O)=O
inactive: all assays above

CC(=O)c1cccc(NC(=S)NC2CCCCC2)c1
inactive: all assays above

C[C@H]1CN([C@@H](C)CO)C(=O)Cc2cc(NC(=O)C3CC3)ccc2O[C@H]1CN(C)Cc1ccc(-c2ccccc2)cc1
inactive: all assays above

CC(=O)N(C)C[C@H]1Oc2cc(C#Cc3ccc(F)cc3)ccc2S(=O)(=O)N([C@H](C)CO)C[C@@H]1C
inactive: all assays above

CCCNC(=O)N1C[C@H](O)COC[C@H]2O[C@H](CC(=O)N3CCN(C)CC3)CC[C@@H]21
inactive: all assays above

CC(=O)NNC(=O)CSc1nnc(-c2ccccc2)c(-c2ccccc2)n1
inactive: all assays above

O=C(C[C@@H]1CC[C@H]2[C@@H](COC[C@@H](O)CN2Cc2ccc(Cl)cc2)O1)NCc1cccc(F)c1
inactive: all assays above

Cc1cccc(C)c1NC(=O)C(CCc1ccccc1)N1CCN(C)CC1 (stereo not given)
inactive: all assays above

O=C(C[C@@H]1C[C@@H]2c3cc(NC(=O)Nc4ccc(F)cc4)ccc3O[C@@H]2[C@@H](CO)O1)NCC1CC1
inactive: all assays above

CO[C@H]1CN(C)C(=O)c2cc(NS(=O)(=O)c3ccc(C)cc3)ccc2OC[C@@H](C)N(C(=O)NC(C)C)C[C@@H]1C
inactive: all assays above

Cc1ccc(S(=O)(=O)Nc2ccc3c(c2)C(=O)N([C@H](C)CO)C[C@H](C)[C@@H](CN(C)Cc2ccccc2)O3)cc1
inactive: all assays above

C[C@@H]1CN([C@@H](C)CO)C(=O)c2cccc(NC(=O)C3CC3)c2O[C@@H]1CN(C)C
inactive: all assays above

CO[C@@H]1CN(C)C(=O)c2cc(NC(=O)Nc3cccc(F)c3)ccc2OC[C@H](C)N(C)C[C@@H]1C
inactive: all assays above

Cc1cc(C(=O)Nc2cccc3c2O[C@H](CN(C)S(=O)(=O)c2ccccc2)[C@H](C)CN([C@H](C)CO)C3=O)n(C)n1
inactive: all assays above

C[C@@H]1CN([C@@H](C)CO)C(=O)c2cc(NS(=O)(=O)c3ccc(F)cc3)ccc2O[C@@H](C)CCCCO[C@@H]1CN(C)Cc1ccc2c(c1)OCO2
inactive: all assays above

COc1ccc(CNC(=O)COc2ccc(OC)cc2)cc1
inactive: all assays above

C[C@H](CO)N1C[C@H](C)[C@H](CN(C)S(=O)(=O)c2ccccc2)Oc2ccc(NS(=O)(=O)c3ccc(F)cc3)cc2C1=O
inactive: all assays above

Cc1noc(C)c1S(=O)(=O)Nc1ccc2c(c1)C(=O)N([C@H](C)CO)C[C@H](C)[C@H](CN(C)Cc1ccncc1)O2
inactive: all assays above

CO[C@H]1CC[C@H]2CCOc3c(C#N)cccc3C(=O)N(C)C[C@@H](C)C(=O)N(C)C[C@H]1O2
inactive: all assays above

O=C(NC1CCCCC1)N[C@H]1C=C[C@@H](CC(=O)N2CCOCC2)O[C@H]1CO
inactive: all assays above

Cc1noc(C)c1NC(=O)Nc1cccc2c1O[C@@H](CN(C)S(=O)(=O)c1cn(C)cn1)[C@@H](C)CN([C@@H](C)CO)C2=O
inactive: all assays above

Cc1ccc(S(=O)(=O)Nc2ccc3c(c2)C(=O)N([C@@H](C)CO)C[C@H](C)[C@H](CN(C)C(=O)Nc2ccc(C(F)(F)F)cc2)O3)cc1
inactive: all assays above

COc1ccc(NC(=O)Nc2ccc3c(c2)C(=O)N([C@H](C)CO)C[C@@H](C)[C@@H](CN(C)S(=O)(=O)c2ccc(Cl)cc2)OCCCC[C@H](C)O3)cc1
inactive: all assays above

O=C(C[C@H]1C[C@@H]2c3cc(NC(=O)CC4CC4)ccc3O[C@@H]2[C@@H](CO)O1)NCc1cccc(F)c1
inactive: all assays above

Cc1noc(C)c1S(=O)(=O)N(C)C[C@@H]1OCCCC[C@@H](C)Oc2ccc(NC(=O)CCCCCC(=O)Nc3ccccc3N)cc2C(=O)N([C@H](C)CO)C[C@@H]1C
inactive: all assays above

C[C@@H]1CN([C@H](C)CO)C(=O)c2cc(-c3ccc(C#N)cc3)cnc2O[C@@H]1CN(C)C(=O)Nc1ccc(F)cc1
inactive: all assays above

COc1ccc(CN(C)C[C@@H]2Oc3ccc(NC(=O)C4CC4)cc3C(=O)N([C@H](C)CO)C[C@H]2C)cc1
inactive: all assays above

COc1cccc(C#Cc2cnc3c(c2)C(=O)N([C@H](C)CO)C[C@@H](C)[C@@H](CN(C)C(=O)C2CCOCC2)O3)c1
inactive: all assays above

C[C@@H]1CN([C@@H](C)CO)C(=O)c2cccc(N(C)C)c2O[C@H]1CN(C)C(=O)Nc1ccc(C(F)(F)F)cc1
inactive: all assays above

Source: PubChem BioAssay
